Test systems include SR leukemia; RPMI-8226 leukemia; OVCAR-8 ovarian; OVCAR-5 ovarian; OVCAR-4 ovarian; SK-OV-3 ovarian; IGROV1 ovarian; OVCAR-3 ovarian; HS 578T breast; NCI/ADR-RES ovarian; T-47D breast; BT-549 breast; MDA-MB-435 melanoma; SW-620 colon; MCF7 breast; HCT-116 colon; HCC-2998 colon; KM12 colon.
Common to all, as to assay: NCI-60 one-dose screen, 48 h (100 = growth as untreated, 0 = no growth, -100 = all killed)
Common to all, as to conditions: 10 µM unless noted

The text below walks through data of PubChem BioAssay (NCI).

The structures appear in SMILES notation. Values joined by “and” are separate entries in the source; they are usually repeats but may differ in a detail not shown here. Equal values may be shown once. The panel holds about 83,000 compounds, 20% with a hit somewhere; the sample as a whole holds those more often.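 Method: cells in 96-well plates; compound added at one concentration; 48 h incubation; percent growth measured; values under 10 scored active.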 Active and inactive are the calls of the source.

As to `Cc1cc(C)c(N)c(Br)c1`, the growth with SR leukemia was 98.8% (inactive) and 100% (inactive); in the assay on RPMI-8226 leukemia, 100% (inactive) and 96.7% (inactive); with OVCAR-8 ovarian it was 123% (inactive) and 106% (inactive); with OVCAR-5 ovarian, 101% (inactive) and 78.3% (inactive); with OVCAR-4 ovarian, 107% (inactive) and 88.6% (inactive); in the assay with SK-OV-3 ovarian it was 102% (inactive) and 96% (inactive). For the same molecule, the growth with IGROV1 ovarian was 97.1% (inactive) and 97.7% (inactive); with OVCAR-3 ovarian it was 117% (inactive) and 96.8% (inactive); with HS 578T breast, 121% (inactive) and 93.6% (inactive); in the assay on NCI/ADR-RES ovarian, 113% (inactive) and 69.2% (inactive); with T-47D breast, 98.1% (inactive) and 87.3% (inactive); with BT-549 breast, 108% (inactive) and 88.8% (inactive). In addition, the growth with MDA-MB-435 melanoma was 114% (inactive) and 104% (inactive); in the assay with SW-620 colon, 111% (inactive) and 104% (inactive); in the assay on MCF7 breast, 103% (inactive); with HCT-116 colon, 110% (inactive) and 95.8% (inactive); in the assay with HCC-2998 colon, 112% (inactive); with KM12 colon, 106% (inactive) and 102% (inactive).

On to `Cn1cnc([N+](=O)[O-])c1Sc1ncnc2nc[nH]c12`, for which the growth in the assay on SR leukemia was 44.9% (inactive); in the assay with RPMI-8226 leukemia it was 34.1% (inactive) and 36.5% (inactive); with OVCAR-8 ovarian, 50% (inactive) and 75.4% (inactive); in the assay on OVCAR-5 ovarian, 61.8% (inactive) and 71.6% (inactive); with OVCAR-4 ovarian it was 39.7% (inactive) and 53.2% (inactive); in the assay on SK-OV-3 ovarian, 16.9% (inactive). For the same molecule, the growth was 74.5% (inactive) and 83.4% (inactive) with IGROV1 ovarian; 50.8% (inactive) and 39.5% (inactive) in the assay on OVCAR-3 ovarian; 79.6% (inactive) and 69.1% (inactive) in the assay with HS 578T breast; 67.2% (inactive) and 57.4% (inactive) with NCI/ADR-RES ovarian; 65.4% (inactive) and 79.7% (inactive) with T-47D breast; 70.7% (inactive) in the assay with BT-549 breast. Also, the growth in the assay on MDA-MB-435 melanoma was 33.7% (inactive) and 35.7% (inactive); in the assay on SW-620 colon, 93.8% (inactive) and 94.7% (inactive); with MCF7 breast, 36.2% (inactive) and 33.2% (inactive); in the assay with HCT-116 colon it was 50% (inactive) and 60.1% (inactive); with HCC-2998 colon it was 64.4% (inactive) and 55% (inactive); in the assay on KM12 colon, 51.2% (inactive) and 65.2% (inactive).

On to `CC(C)Oc1ccc2cc(-c3nn(CC4CCNCC4)c4ncnc(N)c34)ccc2c1`, for which the growth with SR leukemia was 18.3% (inactive) and -42.2% (active); with RPMI-8226 leukemia, 46.6% (inactive) and -53.2% (active); in the assay on OVCAR-8 ovarian, 90.8% (inactive) and 38.9% (inactive); with OVCAR-5 ovarian it was 80.1% (inactive) and 40.2% (inactive); in the assay with OVCAR-4 ovarian, 100% (inactive) and 30.9% (inactive); with SK-OV-3 ovarian it was 75.8% (inactive) and 13.3% (inactive). Moreover, the growth with IGROV1 ovarian was 92.1% (inactive) and 42.4% (inactive); with OVCAR-3 ovarian, 92.2% (inactive) and 33.9% (inactive); in the assay with HS 578T breast, 75.7% (inactive) and -8.78% (active); in the assay on NCI/ADR-RES ovarian it was 94.7% (inactive) and 64.2% (inactive); in the assay on T-47D breast, 77.8% (inactive) and -8.43% (active); in the assay with BT-549 breast, 73.2% (inactive) and -5.14% (active). The growth with MDA-MB-435 melanoma is 92.1% (inactive) and -86.6% (active); with SW-620 colon it was 91.7% (inactive) and 1.44% (active); with MCF7 breast it was 83.6% (inactive) and 15.2% (inactive); in the assay with HCT-116 colon, 50.4% (inactive) and 9.14% (active); in the assay with HCC-2998 colon, 77.7% (inactive) and -13.5% (active); in the assay with KM12 colon it was 86.4% (inactive) and 22.4% (inactive).

For `O=C1CCN(Cc2ccccc2)C(=S)N1`, the growth is 65.4% (inactive) and 101% (inactive) with SR leukemia; 94.5% (inactive) and 102% (inactive) in the assay with RPMI-8226 leukemia; 106% (inactive) and 107% (inactive) in the assay on OVCAR-8 ovarian; 106% (inactive) and 101% (inactive) in the assay with OVCAR-5 ovarian; 100% (inactive) with OVCAR-4 ovarian; 101% (inactive) with SK-OV-3 ovarian. The growth in the assay on IGROV1 ovarian is 92.4% (inactive) and 91.5% (inactive); in the assay with OVCAR-3 ovarian it was 123% (inactive) and 103% (inactive); in the assay with HS 578T breast, 114% (inactive) and 81.7% (inactive); in the assay on NCI/ADR-RES ovarian, 106% (inactive) and 103% (inactive); in the assay on T-47D breast it was 113% (inactive) and 103% (inactive); in the assay on BT-549 breast, 101% (inactive) and 117% (inactive). In addition, the growth in the assay on MDA-MB-435 melanoma is 108% (inactive) and 105% (inactive); in the assay on SW-620 colon, 105% (inactive); in the assay with MCF7 breast it was 119% (inactive) and 86% (inactive); in the assay with HCT-116 colon it was 103% (inactive) and 106% (inactive); in the assay on HCC-2998 colon it was 98.8% (inactive) and 99.9% (inactive); with KM12 colon, 104% (inactive) and 105% (inactive).

As to `O=CC(O)C(O)C(O)CO` (stereo not given), the growth was 109% (inactive) and 89.6% (inactive) with SR leukemia; 81.9% (inactive) and 122% (inactive) in the assay with RPMI-8226 leukemia; 110% (inactive) and 106% (inactive) in the assay on OVCAR-8 ovarian; 57.6% (inactive) and 97.7% (inactive) with OVCAR-5 ovarian; 101% (inactive) and 114% (inactive) in the assay on OVCAR-4 ovarian; 116% (inactive) and 101% (inactive) with SK-OV-3 ovarian. In addition, the growth in the assay on IGROV1 ovarian was 105% (inactive); with OVCAR-3 ovarian, 106% (inactive); in the assay on HS 578T breast it was 98.4% (inactive) and 106% (inactive); in the assay on NCI/ADR-RES ovarian, -41.1% (active) and 106% (inactive); in the assay on T-47D breast, 109% (inactive) and 96.5% (inactive); in the assay on BT-549 breast, 104% (inactive). Also, the growth in the assay with MDA-MB-435 melanoma is 112% (inactive) and 109% (inactive); with SW-620 colon, 107% (inactive) and 104% (inactive); with MCF7 breast it was 97.5% (inactive) and 94.6% (inactive); in the assay on HCT-116 colon, 112% (inactive) and 102% (inactive); with HCC-2998 colon, 101% (inactive); with KM12 colon, 103% (inactive) and 102% (inactive).
